According to PubChem BioAssay (NCATS):
Results filed as inconclusive are left out. Unmarked numbers belong to inactive results. Calls of active or inactive are those of the source. Calls follow the shape of the dose curve; as a rule, active = well fitted inhibition curve with a large enough effect; inconclusive = small, poorly fitted or top-dose-only effect; inactive = flat fitted curve, though single readings scatter.

Key:
CRL-7250 = normal cell line; assay: Cytotoxic Profiling of Annotated Libraries Using Quantitative High-Throughput Screening (AID 1296008); conditions: Five cell lines viability, CellTiter-Glo ATP luminescence, 48-72 h; max response: hits give low values; also: potency is read from the fitted curve at half-maximal effect; as to max response: % is scaled to controls: 0 for no effect and ±100 for the full control effect
Procedure, shortened: (§1)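 Compounds were pin-transferred onto cells and incubated 48 or 72 hr at 37 degree Celsius, 95% humidity. CellTiter-Glo was added, plates sat 10 min at room temperature, then ATP-coupled luminescence was imaged as the viability read-out.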

HaCat [1] = assay: as above; conditions: Five cell lines viability, CellTiter-Glo ATP luminescence, 48-72 h; max response: hits give low values
Procedure, shortened: as §1

NIH3T3 = assay: as above; conditions: Five cell lines viability, CellTiter-Glo ATP luminescence, 48-72 h; max response: hits give low values
Procedure, shortened: as §1

HACAT [2] = assay: qHTS assay to identify novel small-molecules to repurpose for Merkel cell carcinoma treatment (AID 1296009); conditions: MCC and control cell lines, CellTiter-Glo viability, 72 h; at 44.8 µM (top of the series) unless noted
Procedure, shortened: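 Cells exposed to NPC (8-point) and MIPE (11-point) compound dilutions for 72 hr at 37 degree celsius; viability read by CellTiter-Glo luminescence, normalized to no-cell and DMSO in-plate controls.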

KB-3-1 = assay: Cytotoxic Profiling of Annotated Libraries Using Quantitative High-Throughput Screening (AID 1296008); conditions: Five cell lines viability, CellTiter-Glo ATP luminescence, 48-72 h; max response: hits give low values; also: potency is read from the fitted curve at half-maximal effect; as to max response: % is scaled to controls: 0 for no effect and ±100 for the full control effect
Procedure, shortened: as §1
Also: nearly all actives have a fitted effect of over 60% in size.

For `C[C@]12CC[C@@H]3c4ccc(O)c(O)c4CC[C@H]3[C@@H]1CCC2=O`, the max response (CRL-7250) was -7.43%, the outcome (HaCat [1]) was “inactive” and the max response (NIH3T3) was -17.9%. The outcome (HACAT [2]) was “inactive”.

`COc1cc(C(=O)O)ccc1NC(=O)C1NC(CC(C)(C)C)C(C#N)(c2ccc(Cl)cc2F)C1c1cccc(Cl)c1F` (stereo not drawn) was tested, and the max response (CRL-7250) was -18.8%, the outcome (HaCat [1]) was “inactive” and the max response (NIH3T3) was -5.77%. For the same compound, the outcome (HACAT [2]) was “inactive”.

`CCN(CC)CCCS(=O)(=O)N[C@H](CCc1ccccc1)c1nc(Cc2ccc(Br)cc2)no1` was tested, and the max response (CRL-7250) was -4.82%, the outcome (HaCat [1]) was “inactive” and the max response (NIH3T3) was -16.9%. For the same compound, the outcome (HACAT [2]) was “inactive”.

For `O=S(=O)(c1ccccc1)N(CC(F)(F)F)c1ccc(C(O)(C(F)(F)F)C(F)(F)F)cc1`, the outcome (CRL-7250) was “inactive”, the outcome (HaCat [1]) was “inactive” and the max response (NIH3T3) was 0.0289%. The outcome (HACAT [2]) was “inactive”.

`CCOC(=O)c1ccc(OCCC2CCN(c3ccc(C)nn3)CC2)cc1` was tested, and the max response (CRL-7250) was -21.9%, the outcome (HaCat [1]) was “inactive” and the max response (NIH3T3) was -0.794%. For the same compound, the outcome (HACAT [2]) was “inactive”.

With `C/C=C/CCC1Cc2cc(O)c(CCCC)c(O)c2C(=O)O1` (stereo not drawn) the outcome (CRL-7250) was “inactive”, the outcome (HaCat [1]) was “inactive” and the max response (NIH3T3) was 2.45%. The outcome (HACAT [2]) was “inactive”.

With `O=C(NCCCCN1CCN(c2cccc(Cl)c2Cl)CC1)c1cc2ccccc2s1` the max response (CRL-7250) was -20.7%, the outcome (HaCat [1]) was “inactive” and the max response (NIH3T3) was -29.5%. The outcome (HACAT [2]) was “inactive”.

With `O=C(Nc1cccc2cccnc12)c1ccc(N2C(=O)[C@@H]3C4C=CC(C4)[C@@H]3C2=O)cc1` the Potency (CRL-7250) was 1300 nM (active) and the max response (KB-3-1) was -2.67%.

With `COc1ccccc1OCCNCC(O)CCOc1cccc2[nH]c3ccccc3c12` (stereo not drawn) the outcome (CRL-7250) was “inactive”, the outcome (HaCat [1]) was “inactive” and the max response (NIH3T3) was -5.46%. For the same compound, the outcome (HACAT [2]) was “inactive”.

`Cc1nnc(-c2ccc(-c3ccc(C(=O)Nc4ccc(O)c(N5CCN(C)CC5)c4)cc3)c(C)c2)o1` was tested, and the max response (CRL-7250) was 3.58%, the outcome (HaCat [1]) was “inactive” and the outcome (NIH3T3) was “inactive”. For the same compound, the outcome (HACAT [2]) was “inactive”.

For `CCCCCCCOc1cc2c(cc1/C(C)=C/c1ccc(C(=O)O)cc1)C(C)(C)CCS2(=O)=O`, the outcome (CRL-7250) was “inactive”, the outcome (HaCat [1]) was “inactive” and the outcome (NIH3T3) was “inactive”. For the same compound, the outcome (HACAT [2]) was “inactive”.

For `CC(C)=C[C@@H]1[C@H](CO[C@@H]2O[C@H](CO)[C@@H](O)[C@H](O)[C@H]2O)C1(C)C`, the outcome (CRL-7250) was “inactive”, the outcome (HaCat [1]) was “inactive” and the max response (NIH3T3) was 4.21%. For the same compound, the outcome (HACAT [2]) was “inactive”.

In the case of `O=C(Nc1nc2ccc([N+](=O)[O-])cc2s1)C1CCCCC1`, the max response (CRL-7250) is reported as -7.28%, the outcome (HaCat [1]) is reported as “inactive” and the max response (NIH3T3) is reported as -1.61%. For the same compound, the outcome (HACAT [2]) was “inactive”.

Work on `CC1(C)CCCC2(C)C1C(=O)C=C(C(=O)O)C2(O)C(=O)O` (stereo not drawn) yielded a max response (CRL-7250) of -16% and a max response (NIH3T3) of -3.77%.

For `CC1(NC(=O)c2ccc(C#Cc3cccc(F)c3)cn2)COC1`, the max response (CRL-7250) was 4.8%, the max response (KB-3-1) was -5.29% and the max response (NIH3T3) was -3.45%.

In the case of `Cc1ccnn1-c1ccc(C(=O)N2CCN(S(=O)(=O)c3ccc(Cl)c(C(F)(F)F)c3)CC2)cc1`, the outcome (CRL-7250) is reported as “inactive”, the max response (KB-3-1) is reported as -18.8% and the max response (NIH3T3) is reported as -5.12%.

In the case of `CCCC(Nc1nc(-c2ccc(NC(=O)NCC)c(OC)c2)ncc1C)c1cccnc1` (stereo not drawn), the Potency (CRL-7250) is reported as 206 nM (active) and the Potency (KB-3-1) is reported as 146 nM (active).

Compound `COc1ccc([C@H]2Cc3cccc(O)c3C(=O)O2)cc1OC` has a max response (CRL-7250) of -21.6% and a max response (KB-3-1) of 2.52%.

`Cc1c(NC(=O)OCC2COCCN2)cn2ncnc(Nc3ccc4c(cnn4Cc4cccc(F)c4)c3)c12` (stereo not drawn) gave a max response (CRL-7250) of -30.6% and a max response (KB-3-1) of -18.9%.

For `CCCCc1c(-c2ccc(OC)cc2)[nH]c2nccnc12`, the outcome (CRL-7250) was “inactive” and the max response (KB-3-1) was 2.93%.

Compound `COc1ccccc1C(=O)Nc1cc2c(cc1N1CCCC1)n(C)c(=O)n2C` has a max response (CRL-7250) of -29%, a max response (KB-3-1) of -11.6% and a max response (NIH3T3) of -10.9%.

`CC1(CO)CC2C(O)C3=C(CC(C)(O)C2C1)C(=O)OC3` (stereo not drawn) showed a max response (CRL-7250) of -1.99%, a max response (KB-3-1) of 9.13% and a max response (NIH3T3) of 1.99%.

With `Cc1cc(C)c2c(c1)C(N(Cc1cc(C(F)(F)F)cc(C(F)(F)F)c1)c1nnn(C)n1)CCCN2CC1CCC(C(=O)O)CC1` (stereo not drawn) the max response (CRL-7250) was 2.9% and the Potency (KB-3-1) was 14600 nM (active).

Compound `CCN(c1cc(-c2ccc(CN3CCOCC3)cc2)cc(C(=O)NCc2c(C)cc(C)[nH]c2=O)c1C)C1CCOCC1` has a max response (CRL-7250) of -21.9%, a max response (KB-3-1) of -1.86% and a max response (NIH3T3) of -11.7%.

`OC[C@H]1O[C@@H](OC/C=C/c2ccc(O)cc2)[C@H](O)[C@@H](O)[C@@H]1O` was tested, and the max response (CRL-7250) was -28.9%, the max response (KB-3-1) was -4.8% and the max response (NIH3T3) was -11.1%.

In the case of `Nc1nccc(-c2c(-c3ccc(F)cc3)ncn2C2CCCCC2)n1`, the max response (CRL-7250) is reported as -18.7%, the max response (KB-3-1) is reported as -18.1% and the Potency (NIH3T3) is reported as 16400 nM (active).
